Assay [1] deals with Glucocorticoid receptor (Homo sapiens) (UniProt P04150). Description: qHTS assay for small molecule agonists of glucocorticoid receptor signaling (AID 588532; active means well fitted curve in the direction sought with a large enough effect in the signal ratio, with a control signal flat; the % refers to the signal ratio;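 further: 100% = dexamethasone at 0.1 µM and 0% = DMSO only wells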). The settings on record: HeLa MMTV-bla, beta-lactamase ratio, agonist, 18 h; stronger effect = higher value; percent of dexamethasone control, DMSO zero. In a few lines: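 Cells were plated and rested 3-5 h at 37 C, compounds were added in titration and incubated 18 h, then CCF4 substrate was loaded for 2 h at RT before reading blue/green fluorescence. EC50 came from Hill-equation fitting.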
Chain of Glucocorticoid receptor (Homo sapiens) (P04150 whole entry, looked up): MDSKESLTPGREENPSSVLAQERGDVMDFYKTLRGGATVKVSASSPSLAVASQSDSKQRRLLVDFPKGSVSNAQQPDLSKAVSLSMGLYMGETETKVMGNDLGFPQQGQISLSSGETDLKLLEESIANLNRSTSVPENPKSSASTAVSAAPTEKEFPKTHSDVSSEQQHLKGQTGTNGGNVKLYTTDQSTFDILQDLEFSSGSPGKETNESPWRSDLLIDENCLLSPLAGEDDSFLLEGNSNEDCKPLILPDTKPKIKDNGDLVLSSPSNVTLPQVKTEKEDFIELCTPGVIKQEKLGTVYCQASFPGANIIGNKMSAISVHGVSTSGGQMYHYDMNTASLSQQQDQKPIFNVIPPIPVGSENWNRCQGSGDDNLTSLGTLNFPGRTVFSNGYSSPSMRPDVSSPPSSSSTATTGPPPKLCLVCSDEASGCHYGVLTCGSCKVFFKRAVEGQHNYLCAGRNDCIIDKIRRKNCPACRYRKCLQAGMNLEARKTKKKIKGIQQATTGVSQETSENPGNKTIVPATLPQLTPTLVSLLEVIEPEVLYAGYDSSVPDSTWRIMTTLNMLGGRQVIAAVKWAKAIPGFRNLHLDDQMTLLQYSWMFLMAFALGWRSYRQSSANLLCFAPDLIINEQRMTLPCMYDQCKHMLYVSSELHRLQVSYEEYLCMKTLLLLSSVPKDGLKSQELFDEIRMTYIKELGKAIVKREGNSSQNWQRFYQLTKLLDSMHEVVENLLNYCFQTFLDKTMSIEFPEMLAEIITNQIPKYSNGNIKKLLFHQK

Assay [2] has the same target. Put plainly: qHTS assay for small molecule antagonists of glucocorticoid receptor signaling (AID 588533; active means well fitted inhibition curve with a large enough effect in the signal ratio, with a control signal flat, not every such curve was filed as active; the % refers to the signal ratio; further: on the % scale 0 is the no-effect control and ±100 the full control effect). The settings on record: HeLa MMTV-bla, GRE beta-lactamase ratio, antagonist mode, 18 h; series mostly up to 76.8 µM. An outline of the steps:
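Antagonist-mode qHTS: compound titrations added to GRE-bla HeLa cells, then dexamethasone 2 nM final; 18 h, 37 C. CCF4 FRET fluorescence normalized to dexamethasone and DMSO; IC50 from Hill fit.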

The nature of assay [3]: qHTS assay for small molecule antagonists of peroxisome proliferator-activated receptor delta signaling (AID 588535; active means well fitted inhibition curve with a large enough effect in the signal ratio, with a control signal flat, not every such curve was filed as active; the % refers to the signal ratio;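 on max response: cells co-treated with a PPAR-delta agonist as stimulator during compound exposure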). The settings on record: HEK293T PPARd-UAS-bla, beta-lactamase FRET ratio, 18 h; 460 nm channel. An outline of the steps: (§1)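 Beta-lactamase reporter read-out (405 nm excitation, 460/530 nm emission) after CCF4 loading for 2 hrs at RT. HEK293T PPAR-delta-UAS-bla cells, 2% charcoal/dextran FBS, compounds for 18 hrs at 37 C. Hill fit gave IC50 and efficacy.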

The target in assay [4] is Peroxisome proliferator-activated receptor gamma (Homo sapiens) (UniProt P37231). Description: qHTS assay for small molecule agonists of peroxisome proliferator-activated receptor gamma signaling (AID 588536; active means well fitted curve in the direction sought with a large enough effect in the signal ratio, with a control signal flat, not every such curve was filed as active; the % refers to the signal ratio;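 further: 0% = DMSO basal wells and 100% = rosiglitazone at 2 µM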). The settings on record: HEK293 PPARg-UAS-bla, beta-lactamase ratio, 16 h, percent of rosiglitazone response, DMSO as zero; series mostly up to 76.7 µM. In a few lines: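 Cells were plated and held 6–6.5 h at 37 C, then compounds were added as a titration series. After a further 16 h, CCF4 dye was loaded for 2 h at room temperature and emission at 460/530 nm recorded.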
Chain of Peroxisome proliferator-activated receptor gamma (Homo sapiens) (P37231 whole entry, looked up): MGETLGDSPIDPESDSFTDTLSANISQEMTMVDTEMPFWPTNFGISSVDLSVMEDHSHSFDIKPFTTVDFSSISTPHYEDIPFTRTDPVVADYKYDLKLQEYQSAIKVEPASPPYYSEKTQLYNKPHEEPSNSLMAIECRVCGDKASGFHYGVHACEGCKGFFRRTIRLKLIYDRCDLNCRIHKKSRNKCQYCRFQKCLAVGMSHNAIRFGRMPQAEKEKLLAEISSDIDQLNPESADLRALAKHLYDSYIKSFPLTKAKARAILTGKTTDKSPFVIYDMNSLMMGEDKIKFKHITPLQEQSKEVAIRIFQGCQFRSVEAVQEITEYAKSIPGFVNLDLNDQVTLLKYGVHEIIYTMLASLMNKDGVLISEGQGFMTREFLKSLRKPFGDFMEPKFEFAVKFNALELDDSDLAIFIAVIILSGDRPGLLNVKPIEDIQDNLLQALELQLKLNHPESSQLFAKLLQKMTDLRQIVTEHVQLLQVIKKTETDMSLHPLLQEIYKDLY
Background: Quantitative high-throughput screening tests each substance at several concentrations.

Assay [5] has as its target Vitamin D3 receptor (Homo sapiens) (UniProt P11473). Description: qHTS assay for small molecule antagonists of vitamin D receptor signaling (AID 588541).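 Further: receptor activated by calcitriol during compound treatment; on the % scale 0 is the no-effect control and ±100 the full control effect.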 As to conditions: HEK293T VDR-UAS-bla, beta-lactamase ratio, antagonist mode; series mostly up to 76.7 µM. An outline of the steps: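 VDR-UAS-bla HEK293T cells in 2% charcoal-stripped FBS were stimulated with 1-alpha,25-dihydroxyvitamin D3 (3 nM final) plus compound for 16 h at 37 C. The beta-lactamase CCF4 readout was normalized to 50 nM agonist and DMSO, and Hill fits gave IC50.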

Assay [6] has the same target. Put plainly: qHTS assay for small molecule agonists of vitamin D receptor signaling (AID 588543).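 Further: 0% = DMSO basal and 100% = reference agonist control.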 The settings on record: HEK293T VDR-UAS-bla, beta-lactamase ratio, 16 h; series mostly up to 76.8 µM. In a few lines:
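Reporter cells (HEK293T, VDR-UAS-bla) were seeded in medium with 2% charcoal-stripped serum and incubated 5 h, then compounds in concentration series were added for 16 h at 37 °C. Stimulation was scaled between DMSO basal and 50 nM 1α,25-dihydroxyvitamin D3.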

Assay [7] is described as follows: qHTS assay for small molecule agonists of retinoid X receptor alpha signaling (AID 588544).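 On activation: 0% = DMSO basal wells and 100% = reference agonist.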 The settings on record: HEK293T RXRa-UAS-bla, beta-lactamase reporter, 18 h; 530 nm emission.
For assay [8], the target named is Thyroid hormone receptor beta (Homo sapiens) (UniProt P10828). Description: qHTS assay for small molecule agonists of thyroid hormone receptor beta signaling (AID 588545). The settings on record: TR-UAS-bla GripTite HEK 293, beta-lactamase ratio, agonist mode, 18 h, percent of T3 response, DMSO as zero; series mostly up to 76.7 µM. An outline of the steps: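 Agonist activity was read as beta-lactamase CCF4 fluorescence (405 ex, 460/530 em), scaled between DMSO (0%) and 10 nM T3 (100%), then Hill-fitted for EC50 and efficacy. HEK 293 TR-UAS-bla cells in 2% charcoal/dextran FBS medium were exposed 18 h at 37 C.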
Chain of Thyroid hormone receptor beta (Homo sapiens) (P10828 whole entry, looked up): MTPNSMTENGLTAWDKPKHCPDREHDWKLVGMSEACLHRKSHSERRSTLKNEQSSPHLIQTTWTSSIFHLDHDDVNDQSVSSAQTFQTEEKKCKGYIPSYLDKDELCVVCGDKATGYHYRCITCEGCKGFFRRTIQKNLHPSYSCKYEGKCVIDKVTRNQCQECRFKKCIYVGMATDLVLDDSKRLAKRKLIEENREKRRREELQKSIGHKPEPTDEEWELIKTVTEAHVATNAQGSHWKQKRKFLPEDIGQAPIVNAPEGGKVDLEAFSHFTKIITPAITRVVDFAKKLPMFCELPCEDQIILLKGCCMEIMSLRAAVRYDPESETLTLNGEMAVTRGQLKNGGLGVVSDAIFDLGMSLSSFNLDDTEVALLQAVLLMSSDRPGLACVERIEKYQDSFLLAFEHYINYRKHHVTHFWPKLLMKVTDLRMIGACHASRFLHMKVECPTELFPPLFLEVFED

Assay [9] can be described thus: qHTS assay for small molecule antagonists of retinoid X receptor alpha signaling (AID 588546; active means well fitted inhibition curve with a large enough effect in the signal ratio, with a control signal flat, not every such curve was filed as active; the % refers to the signal ratio;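 further: cells stimulated with 9-cis-retinoic acid as agonist; on the % scale 0 is the no-effect control and ±100 the full control effect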). As to conditions: HEK293T RXRa-UAS-bla, beta-lactamase ratio, antagonist mode; measured here: W530 green channel, cytotoxicity proxy. In a few lines: (§2)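 Beta-lactamase reporter inhibition, read as CCF4 fluorescence ratio (ex 405, em 460/530 nm) after 2 h at RT. HEK293T UAS-bla cells, 2500/well, were stimulated with 9-cis-RA at 500 or 100 nM final alongside test compound for 18 h at 37 C.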

In assay [10] the target is Retinoic acid receptor RXR-alpha (Homo sapiens) (UniProt P19793). Described as above. The settings on record: HEK293T RXRa-UAS-bla, beta-lactamase ratio, antagonist mode. In a few lines: as §2
Chain of Retinoic acid receptor RXR-alpha (Homo sapiens) (P19793 whole entry, looked up): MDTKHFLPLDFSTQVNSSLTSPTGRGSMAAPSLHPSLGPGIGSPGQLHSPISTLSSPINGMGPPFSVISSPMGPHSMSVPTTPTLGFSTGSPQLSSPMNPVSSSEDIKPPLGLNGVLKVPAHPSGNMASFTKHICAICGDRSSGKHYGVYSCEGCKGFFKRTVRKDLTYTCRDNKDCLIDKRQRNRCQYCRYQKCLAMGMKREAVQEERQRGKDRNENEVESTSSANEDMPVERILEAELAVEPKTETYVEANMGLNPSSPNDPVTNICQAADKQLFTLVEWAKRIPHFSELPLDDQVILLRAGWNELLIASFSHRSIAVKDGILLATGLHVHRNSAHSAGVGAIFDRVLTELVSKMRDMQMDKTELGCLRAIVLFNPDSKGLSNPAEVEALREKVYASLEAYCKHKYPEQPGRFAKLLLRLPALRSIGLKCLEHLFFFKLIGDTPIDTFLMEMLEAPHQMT
For assay [11], the target named is Thyroid hormone receptor beta (Homo sapiens) (UniProt P10828). Description: qHTS assay for small molecule antagonists of thyroid hormone receptor beta signaling (AID 588547; active means well fitted inhibition curve with a large enough effect in the signal ratio, with a control signal flat, not every such curve was filed as active; the % refers to the signal ratio;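 further: cells stimulated with 0.4 nM T3 agonist during compound exposure; on the % scale 0 is the no-effect control and ±100 the full control effect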). As to conditions: TR-UAS-bla HEK293, beta-lactamase ratio, antagonist mode, 18 h. In a few lines: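 TR-UAS-bla GripTite HEK293 cells in 2% charcoal/dextran FBS medium; compounds 0.59 nM to 92 uM with T3 at 0.4nM final, 18 h at 37 C. Beta-lactamase read by CCF4 fluorescence (460/530 nm); Hill fits gave IC50 and efficacy.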

Assay [12] deals with Voltage-gated inwardly rectifying potassium channel KCNH2 (Homo sapiens) (UniProt Q12809). Description: qHTS Assay for Small Molecule Inhibitors of the Human hERG Channel Activity (AID 588834; active means well fitted inhibition curve with a large enough effect;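 further: top concentration of the series differs between compounds; on the % scale 0 is the no-effect control and ±100 the full control effect; lower thallium flux fluorescence means stronger hERG block; nearly all actives have a fitted effect of over 50% in size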). The settings on record: U2OS BacMam hERG, FluxOR thallium flux fluorescence; series mostly up to 92.2 µM. In a few lines: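 Step 1: BacMam hERG transduction of U2OS, 4 hrs RT. Step 2: overnight 37 °C, plate 2000 cells/well, 4 hr. Step 3: FluxOR load, compound 10 min, stimulate, read fluorescence.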
Chain of Voltage-gated inwardly rectifying potassium channel KCNH2 (Homo sapiens) (Q12809 whole entry, looked up): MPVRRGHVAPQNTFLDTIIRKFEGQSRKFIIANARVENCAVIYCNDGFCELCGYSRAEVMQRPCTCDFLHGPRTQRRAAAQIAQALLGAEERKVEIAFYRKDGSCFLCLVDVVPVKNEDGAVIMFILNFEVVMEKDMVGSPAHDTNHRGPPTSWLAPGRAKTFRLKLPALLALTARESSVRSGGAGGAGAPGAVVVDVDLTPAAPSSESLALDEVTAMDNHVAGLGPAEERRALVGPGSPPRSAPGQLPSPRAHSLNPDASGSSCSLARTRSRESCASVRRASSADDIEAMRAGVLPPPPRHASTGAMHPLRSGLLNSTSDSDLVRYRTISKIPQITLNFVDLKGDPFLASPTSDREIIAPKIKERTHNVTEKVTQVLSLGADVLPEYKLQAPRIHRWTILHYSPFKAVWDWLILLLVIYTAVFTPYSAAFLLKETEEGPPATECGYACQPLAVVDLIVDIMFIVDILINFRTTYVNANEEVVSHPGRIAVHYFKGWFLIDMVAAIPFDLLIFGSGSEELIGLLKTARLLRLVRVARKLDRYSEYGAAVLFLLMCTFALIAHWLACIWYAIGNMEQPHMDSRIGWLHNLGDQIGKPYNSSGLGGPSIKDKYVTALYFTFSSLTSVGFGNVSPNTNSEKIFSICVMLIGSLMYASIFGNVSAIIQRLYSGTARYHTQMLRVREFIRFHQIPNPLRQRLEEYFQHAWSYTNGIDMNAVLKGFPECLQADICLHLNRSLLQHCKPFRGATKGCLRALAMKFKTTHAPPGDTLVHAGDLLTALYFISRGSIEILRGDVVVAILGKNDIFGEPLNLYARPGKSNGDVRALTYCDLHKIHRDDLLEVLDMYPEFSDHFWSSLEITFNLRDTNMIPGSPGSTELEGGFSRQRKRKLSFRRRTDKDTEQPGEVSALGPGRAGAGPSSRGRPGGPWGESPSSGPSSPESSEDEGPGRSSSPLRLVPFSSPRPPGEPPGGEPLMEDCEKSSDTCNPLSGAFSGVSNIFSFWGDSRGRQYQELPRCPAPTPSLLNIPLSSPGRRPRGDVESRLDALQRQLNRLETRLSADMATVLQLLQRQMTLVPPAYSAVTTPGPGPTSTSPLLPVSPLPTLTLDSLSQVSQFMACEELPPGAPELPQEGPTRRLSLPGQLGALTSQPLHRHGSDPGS

The nature of assay [13]: qHTS assay for small molecule agonists of the antioxidant response element (ARE) signaling pathway (AID 651741; active means well fitted activation curve with a large enough effect in the signal ratio; the % refers to the signal ratio; further: potency means the concentration at half of the fitted maximal effect; on activation: % of control where 0% means no effect). The settings on record: HepG2 ARE-bla reporter, beta-lactamase FRET ratio, 16 h; series mostly up to 96 µM. An outline of the steps:
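HepG2 ARE-bla reporter cells, 2,000/well; 5 h settle at 37 C/5% CO2; compound pin transfer (23 nL, DMSO); 16 h at 37 C; LiveBLAzer B/G FRET substrate, 2 h RT; fluorescence intensity read.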

The target in assay [14] is Retinoic acid receptor RXR-alpha (Homo sapiens) (UniProt P19793). Description: qHTS assay for small molecule agonists of retinoid X receptor alpha signaling (AID 588544).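 On activation: 0% = DMSO basal wells and 100% = reference agonist.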 The settings on record: HEK293T RXRa-UAS-bla, beta-lactamase reporter, 18 h; series mostly up to 76.7 µM.
Assay [15] is described as follows: qHTS assay for small molecule activators of the p53 signaling pathway (AID 651743; active means well fitted activation curve with a large enough effect in the signal ratio, not every such curve was filed as active; the % refers to the signal ratio; further: % of control where 0% means no effect). As to conditions: HCT-116 p53RE-bla, beta-lactamase FRET ratio, 16 h; stronger effect = higher value. An outline of the steps: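 Reporter: beta-lactamase driven by p53 response elements, stably integrated in HCT-116 cells. Cells seeded at 4,000/well, 5 h preincubation, compound (DMSO) 16 h at 37 C; B/G FRET substrate 2 h RT; fluorescence intensity read.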

The nature of assay [16]: qHTS assay for small molecule activators of the nuclear factor-kappa B (NF-kB) signaling pathway (AID 651749; active means well fitted activation curve with a large enough effect in the signal ratio; the % refers to the signal ratio; further: % of control where 0% means no effect). As to conditions: NF-kB-bla ME-180 cells, beta-lactamase FRET ratio, 16 h; stronger effect = higher value. In a few lines:
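NF-kB-bla ME-180 cells, 2,000/well; 23 nL compound or DMSO pinned; 16 hr, 37C/5% CO2; beta-lactamase FRET read-out.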

The target in assay [17] is Peroxisome proliferator-activated receptor gamma (Homo sapiens) (UniProt P37231). Description: qHTS assay for small molecule antagonists of peroxisome proliferator-activated receptor gamma signaling (AID 588537; active means well fitted inhibition curve with a large enough effect in the signal ratio, with a control signal flat, not every such curve was filed as active; the % refers to the signal ratio;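 further: reporter cells co-stimulated with 50 nM rosiglitazone agonist during compound treatment; % of control where 0% means no effect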). As to conditions: HEK293 PPARg-UAS-bla, beta-lactamase ratio, antagonist mode; series mostly up to 76.8 µM. An outline of the steps: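 Read-out: CCF4 fluorescence (ex 405, em 460/530 nm) after 2 h at RT. Cells were HEK293 carrying a UAS-bla reporter and treated 16 h at 37 C with compound plus rosiglitazone (50 nM final). Normalized to rosiglitazone and DMSO.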

Assay [18] concerns the target Peroxisome proliferator-activated receptor delta (Homo sapiens) (UniProt Q03181). Put plainly: qHTS assay for small molecule antagonists of peroxisome proliferator-activated receptor delta signaling (AID 588535).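 On max response: cells co-treated with a PPAR-delta agonist as stimulator during compound exposure.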 As to conditions: HEK293T PPARd-UAS-bla, beta-lactamase FRET ratio, 18 h; series mostly up to 76.7 µM. In a few lines: as §1

Records with an inconclusive call do not appear. Activity calls are given as the source filed them. Unless noted, the call rests on the fitted dose curve.

Chain of Vitamin D3 receptor (Homo sapiens) (P11473 whole entry, looked up): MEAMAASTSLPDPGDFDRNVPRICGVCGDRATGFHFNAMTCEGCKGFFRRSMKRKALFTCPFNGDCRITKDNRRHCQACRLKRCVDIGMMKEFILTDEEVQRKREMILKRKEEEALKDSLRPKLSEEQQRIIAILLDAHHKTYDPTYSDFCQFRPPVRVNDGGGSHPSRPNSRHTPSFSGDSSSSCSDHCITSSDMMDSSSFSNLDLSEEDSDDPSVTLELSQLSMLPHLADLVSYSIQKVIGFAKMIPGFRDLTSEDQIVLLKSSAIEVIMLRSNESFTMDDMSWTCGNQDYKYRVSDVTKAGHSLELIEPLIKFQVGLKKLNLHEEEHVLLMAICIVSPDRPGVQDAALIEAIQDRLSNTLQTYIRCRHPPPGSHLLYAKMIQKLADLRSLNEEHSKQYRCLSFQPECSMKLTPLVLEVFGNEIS
Chain of Peroxisome proliferator-activated receptor delta (Homo sapiens) (Q03181 whole entry, looked up): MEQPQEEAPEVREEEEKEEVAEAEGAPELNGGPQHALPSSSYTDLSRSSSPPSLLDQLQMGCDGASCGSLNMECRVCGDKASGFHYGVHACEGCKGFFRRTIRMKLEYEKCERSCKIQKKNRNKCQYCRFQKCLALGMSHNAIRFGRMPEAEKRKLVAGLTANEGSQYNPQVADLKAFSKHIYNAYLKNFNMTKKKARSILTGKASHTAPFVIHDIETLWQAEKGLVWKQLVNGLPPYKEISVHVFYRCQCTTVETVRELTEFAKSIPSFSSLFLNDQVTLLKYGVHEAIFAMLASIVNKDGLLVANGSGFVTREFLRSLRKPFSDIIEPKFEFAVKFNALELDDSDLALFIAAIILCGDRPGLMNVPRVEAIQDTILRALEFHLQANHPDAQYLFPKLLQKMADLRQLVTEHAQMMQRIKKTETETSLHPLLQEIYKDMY

As for `O=C(Cl)c1c(Cl)cccc1Cl`, the activation in assay [1] was -4.67% (inactive). The result in assay [2], in assay [4], in assay [5], in [6] and in [8] was inactive. The max response is -5.79% in assay [3], -8.14% in assay [7], -4.7% in [9] and 4.97% (inactive) in assay [10]. Further, the activity change % (negative = inhibition) in assay [11] was -15.6% (inactive). Moreover, the Potency entry in assay [12] and in assay [13] was “inactive” throughout.

Take `Cc1ccc(C)c(N)c1`: the values for the activation in assay [1], in assay [15] and in assay [16] were -8.67% (inactive), -2.64% (inactive) and 0.0574% (inactive), respectively. Besides, the result in assay [2], in [4], in assay [5], in assay [6], in assay [14] and in assay [8] was inactive. Further, the max response was 30.9% in assay [3], 7.96% in assay [7], -10.5% in assay [9] and 21.7% (inactive) in assay [10]. In addition, in assay [11], the activity change % (negative = inhibition) is -4.28% (inactive). Also, the Potency result in assay [12] and in assay [13] was “inactive” throughout.

On to `CC(C)N=C=NC(C)C`, for which the activation in [1] was 4.13% (inactive); in [15] it was 1.3% (inactive); in assay [16], -0.231% (inactive). The result in [2], in assay [4], in assay [5], in assay [6], in [14] and in assay [8] was inactive. The max response was -13.3% in assay [7], 10.7% in assay [9] and 7.57% (inactive) in assay [10]. Also, the activity change % (negative = inhibition) in assay [11] is 1.37% (inactive). For the same compound, in assay [13], the Potency result is “inactive”.

For `Nc1cc(Cl)c([N+](=O)[O-])cc1O`, the activation was -1.56% (inactive) in assay [1], -0.259% (inactive) in [15] and 0.0071% (inactive) in [16]. The result in [2], in assay [5], in assay [6], in assay [14] and in assay [8] was inactive. Also, the max response in assay [7] was -11.8%; in assay [9], -8.58%; in [10] it was -8.94% (inactive). For the same compound, the activity change % (negative = inhibition) in assay [11] is 14.2% (inactive). The Potency entry in [12] is “inactive”. For the same compound, the Potency in assay [13] is 8.41 µM (active).

On to `CCCCOCCOCCOCCCC`, for which the activation in assay [1] is 9.2% (inactive); in assay [15], -0.253% (inactive); in assay [16], 0.513% (inactive). In addition, the outcome in assay [2], in [4], in [17], in assay [14] and in [8] was inactive. Also, in assay [7], the max response was -13.3%. Moreover, the activity change % (negative = inhibition) in assay [11] is 3.11% (inactive). In addition, the Potency entry in assay [12] was “inactive”.

For `CCOC(=O)C(C)C(C)=O` (configuration not stated), the figures for the activation in [1] and in assay [15] were -10.2% (inactive) and 6.52% (inactive), respectively. The outcome in [2], in [14] and in [8] was inactive. Further, in assay [7], the max response is -14.3%. Moreover, in assay [11], the activity change % (negative = inhibition) is 2.26% (inactive). The Potency result in assay [12] is “inactive”.

In the case of `OC1CCCC1`, the values for the activation in assay [1] and in [16] were 0.774% (inactive) and 1.54% (inactive), respectively. Besides, the outcome in assay [2], in [4], in assay [17], in [5], in [6] and in assay [14] was inactive. Further, in assay [8], the result was inactive. Also, the results for the max response in assay [7], in assay [9] and in assay [10] were -0.127%, -8.22% and 5.18% (inactive), respectively. For the same compound, in assay [11], the activity change % (negative = inhibition) is 8.64% (inactive). For the same compound, the Potency result in [12] and in [13] was “inactive” throughout.

Take `Cc1ccc(C)c([N+](=O)[O-])c1`: the activation in assay [1] is -1.28% (inactive); in assay [16] it was 0.199% (inactive). For the same compound, the max response is -7.2% in [3] and -15.2% in [7]. For the same compound, the Potency result in [18] is “inactive”. Moreover, the result in assay [4], in assay [17], in assay [6] and in assay [8] was inactive. For the same compound, in assay [11], the activity change % (negative = inhibition) is 0.688% (inactive).

`CO[Si](CCCNCCC[Si](OC)(OC)OC)(OC)OC`: the activation is 5.31% (inactive) in [1], 0.23% (inactive) in [15] and 0.71% (inactive) in assay [16]. Moreover, the result in assay [2], in [4], in [17], in [5], in assay [6] and in assay [14] was inactive. In addition, the outcome in assay [8] was inactive. Also, the max response in [7] was 9.17%; in assay [9], 7.72%; in assay [10], 10.8% (inactive). For the same compound, in assay [11], the activity change % (negative = inhibition) was -0.795% (inactive). Also, the Potency entry in [12] and in assay [13] was “inactive” throughout.

The values above are taken from PubChem BioAssay (NCATS).
